AMA1-RON2 inh – qHTS for Inhibitors of AMA1-RON; Towards Development of Antimalarial Drug Lead: Primary Screen | AlphaScreen AMA1-biotinylated RON2 peptide binding | Plasmodium falciparum AMA1 (3D7) - RON2 peptide interaction | 360,000 compounds, 0.2% hits | Potency, µM (doses to about 58.2 µM), for the others: at the highest dose activity change, negative = inhibition, most hits filed as inhibitors | AID 720542, 2013;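 further: 0% = vehicle wells and -100% = peptide control; nearly all actives have a fitted effect of over 45% in size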
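AMA1 (3D7) with his tag at 25 nM final met compounds first, then biotinylated RON2 peptide at 25 nM; detection used donor plus acceptor beads, 10 µg/mL apiece, read by AlphaScreen after 30 min at room temperature.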
VACV mCherry inh – qHTS for Stage-Specific Inhibitors of Vaccinia Orthopoxvirus: mCherry Reporter Primary qHTS; Vaccinia virus mCherry reporter infection, fluorescence; Potency, µM (series often up to 36.5 µM), inactives show at the highest dose activity change, negative = inhibition, most hits filed as inhibitors; 310,000 compounds, 0.63% hits; calls by dose curve; tested in A549 cells; further: on the % scale 0 is the no-effect control and ±100 the full control effect; nearly all actives have a fitted effect of over 35% in size
SARS PLpro yeast – qHTS of Yeast-based Assay for SARS-CoV PLP. S. cerevisiae expressing SARS-CoV PLpro, growth rescue. AID 485353, 2010. 330,000 compounds, 0.19% hits. Potency, µM (top dose mostly 32.9 µM), for the others: at the top dose activity, positive = growth rescue, usual class: activators; calls by dose curve; further: 0% is about no effect; nearly all actives have a fitted effect of over 55% in size
AmpC inh no detg – qHTS Inhibitors of AmpC Beta-Lactamase (assay without detergent). P00811. AmpC nitrocefin hydrolysis, absorbance 480 nm, 0.0001% Triton. Potency, µM (doses to about 57.1 µM), for inactives: at the highest dose activity change, negative = inhibition, hits mostly inhibitors. 330,000 compounds, 0.52% hits;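 further: plate controls were no compound for no effect and no enzyme for full effect; nearly all actives have a fitted effect of over 20% in size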
Target sequence (P00811 whole entry, looked up): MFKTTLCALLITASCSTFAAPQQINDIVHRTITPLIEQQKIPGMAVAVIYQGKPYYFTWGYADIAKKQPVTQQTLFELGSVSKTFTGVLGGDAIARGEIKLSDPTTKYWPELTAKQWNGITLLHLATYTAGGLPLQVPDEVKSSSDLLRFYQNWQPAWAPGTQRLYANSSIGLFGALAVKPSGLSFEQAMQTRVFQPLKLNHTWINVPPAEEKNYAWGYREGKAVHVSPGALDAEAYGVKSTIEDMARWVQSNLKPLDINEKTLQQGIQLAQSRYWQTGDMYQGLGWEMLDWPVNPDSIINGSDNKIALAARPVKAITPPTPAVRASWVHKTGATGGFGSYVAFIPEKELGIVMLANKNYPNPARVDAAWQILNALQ
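AmpC (5.3 nM in the dispensed reagent) in 20 mM phosphate pH 7.0 with 0.01% (detergent screen) or 0.0001% Triton X-100 was preincubated with compounds for 15 min at room temperature. Nitrocefin was then added from an 800 uM solution, and hydrolysis was followed at 480 nm.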
Vaccinia Venus – qHTS for Stage-Specific Inhibitors of Vaccinia Orthopoxvirus: Venus Reporter Primary qHTS. Vaccinia virus Venus reporter expression, fluorescence. Potency, µM (series often up to 36.5 µM), without a hit: at the top dose activity change, negative = inhibition, actives largely listed as inhibitors. 330,000 compounds, 0.46% hits. AID 720580, 2013; calls by dose curve; tested in A549 cells; further: on the % scale 0 is the no-effect control and ±100 the full control effect; nearly all actives have a fitted effect of over 30% in size
AmpC inh detg – qHTS Inhibitors of AmpC Beta-Lactamase (assay with detergent); P00811; AmpC hydrolysis of nitrocefin, absorbance 480 nm, 0.01% Triton; Potency, µM (top dose mostly 114 µM), for the others: top-dose activity change, negative = inhibition, actives largely listed as inhibitors; 370,000 compounds, 0.041% hits;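 further: 0% = no-compound wells and -100% = no-enzyme wells; nearly all actives have a fitted effect of over 25% in size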
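AmpC (5.3 nM in the dispensed reagent) in 20 mM phosphate pH 7.0 with 0.01% (detergent screen) or 0.0001% Triton X-100 was preincubated with compounds for 15 min at room temperature. Nitrocefin was then added from an 800 uM solution, and hydrolysis was followed at 480 nm.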
Starred values were filed as active, the others as inactive; i = inactive; ? = inconclusive; · = not tested or not shown; ! = not active in a repeat; [ ] = another dose, or the depositor's remark. Hits are enriched below; roughly 1.3% of the tested compounds scored in any of these assays. Unless noted, the call rests on the fitted dose curve; in most records, active means well fitted curve in the direction sought with a large enough effect; inconclusive means small, poorly fitted or top-dose-only effect, or another doubt; inactive means no such curve, though single readings can be large; an effect the other way counts as inactive or inconclusive. Potency means the concentration at half of the fitted maximal effect.

SMILES	AMA1-RON2 inh	VACV mCherry inh	SARS PLpro yeast	AmpC inh no detg	Vaccinia Venus	AmpC inh detg
Cc1cccc2cc(CN(CC3CCCO3)C(=O)c3ccccc3F)c(N(C)C)nc12 (stereo not given)	·	-5.7%	·	·	17.1%	·
CCOc1ccc(CNC(=O)c2cc3oc4ccccc4c3n2C)cc1	2.5%	10µM*!	-5.1%	-28.4%	7.3%	4.3%
CCOc1ccc(NC(=O)N[C@@H](Cc2ccccc2)C(=O)O)cc1	10.0%	i	0.0%	-0.9%	-8.4%	1.4%
CCCCSc1nnc([C@@H]2CCCN2C(=O)OC(C)(C)C)o1	21.4%	·	5.7%	64.2%	0.0%	31.6µM*
CCc1cccc(CC)c1NC(=S)NCCc1c(C)[nH]c2ccccc12	51.4%	10µM*	3.2%	-40.7%	?	-2.3%
Cc1ccc(C)c(NC(=O)CSc2nc(N)c(NC(=O)c3cccs3)c(=O)[nH]2)c1	18.3%	-9.0%	19.7%	14.1µM*	4.0%	-16.7%
COc1cccc(NC(=O)N[C@@H](Cc2ccccc2)C(=O)O)c1	3.3%	·	-1.3%	2.24µM*	5.5%	2.8%
COc1cc(CN2CCCC(c3nc(-c4ccncc4)ncc3-c3ccccc3)C2)ccc1O (stereo not given)	·	-12.1%	·	·	-0.2%	·
COc1cccc(NC(=O)Nc2nnc(CC(=O)Nc3ccccc3)s2)c1	-5.1%	·	0.2%	11.2µM*	·	-6.0%
Fc1ccccc1N1CCN(c2ncnc3nc[nH]c23)CC1	-2.6%	0.0%	0.9%	-13.4%	-7.9%	1.7%
CCC(C)NC(=O)c1cn(CC)c2cc(N3CCN(C(=O)c4ccco4)CC3)c(F)cc2c1=O (stereo not given)	2.6%	5.01µM*	1.6%	173.2%	?	3.1%
Cc1ccccc1-c1n[nH]c(=S)n1/N=C/C=C/c1ccco1	4.0%	·	1.3%	10µM*	·	3.4%
CC(C(=O)Nc1ccccc1)c1ccc(-c2ccccc2)c(F)c1 (stereo not given)	11.2%	·	4.4%	11.2µM*	?	?
O=C(COc1ccc([N+](=O)[O-])cc1)Nc1nc(-c2ccccn2)cs1	30.6%	5.62µM*	2.0%	-11.9%	?	0.0%
O=C(c1cn(C2CCCN(Cc3cccc(Oc4ccccc4)c3)C2)nn1)N1CCCC1 (stereo not given)	·	-4.5%	·	·	-17.0%	·
CCCSC1=N/C(=C\C=C\c2ccco2)C(=O)S1	11.2µM*	-11.5%	-24.1%	-13.2%	0.3%	-7.4%
c1ccc(-c2cnc(-c3ccccn3)nn2)cc1	?	-1.6%	·	·	-3.5%	·
O=C(CN1C(=O)NC2(CCCC2)C1=O)Nc1cc(C(F)(F)F)ccc1N1CCCCC1	-16.1%	?	-4.4%	35.5µM*	-28.8%	?
CC(C(=O)O)c1ccc(-c2ccccc2)c(F)c1 (stereo not given)	-4.1%	-7.1%	-0.8%	-25.5%	-10.3%	-13.3%
Oc1c(CN2CCc3ccccc3C2)cc(Cl)c2cccnc12	-67.6%	2.51µM*	-30.3%	-22.5%	?	?
CN(C)c1ccc(/C=C/C=C2/SC(=S)N(c3ccccc3)C2=O)cc1	2.51µM*	442.6%	0.9%	-35.0%	i	-1.4%
O=C(CS(=O)(=O)c1ccccc1)Nc1nc(-c2ccc(F)cc2)cs1	-2.0%	·	-3.1%	-49.9%	·	2.1%
Cc1cccc(NC(=O)CSc2nc(N)c(NC(=O)c3cccs3)c(=O)[nH]2)c1	0.0%	i	-1.1%	-38.4%	-13.5%	-8.7%
N/C(COc1cccc(Cl)c1)=N\NS(=O)(=O)c1ccccc1	37.3%	·	-1.1%	0.316µM*	·	2.1%
O=C(N/N=C/c1cc([N+](=O)[O-])ccc1O)c1cccc(N2CCCC2=O)c1	-43.8%	6.31µM*	21.7%	-40.3%	-1.8%	-4.4%
SMILES	AMA1-RON2 inh	VACV mCherry inh	SARS PLpro yeast	AmpC inh no detg	Vaccinia Venus	AmpC inh detg
O=C(/C=C/c1ccc(F)cc1)NC(=S)NNC(=O)[C@H]1C[C@@H]1c1ccccc1	83.9%	·	14.1%	10µM*	·	-2.5%
CCCOCc1cc(CN2CCN(c3cccc(Cl)c3)CC2)c(O)c2ncccc12	·	2.82µM*	·	·	-23.1%[7.34 µM]	24.4%
S=c1[nH]nc(-c2ccc(Cl)cc2)n1/N=C/C=C/c1ccco1	54.0%	i	-1.5%	15.8µM*	-11.2%	-5.9%
Cc1cc(C)c(C)c(OCCN2CC(C)OC(C)C2)c1 (stereo not given)	28.2µM*	·	0.6%	33.1%	·	-13.9%
Cc1cccc(NC(=O)c2ccccc2NC(=O)c2ccco2)c1	-17.9%	·	0.9%	6.31µM*	·	-0.1%
COC(=O)C1CCN(Cc2ccc3c(c2)CN(C(=O)c2ccc(-n4cnnn4)cc2)CCO3)CC1	·	5.3%	·	·	2.2%	·
CC1=C(C(=O)OC(C)C)C(c2cccnc2)n2ncnc2N1 (stereo not given)	0.0%	28.2µM*	-5.1%	-14.2%	28.2µM*	?
O=C1N[C@H](Cc2ccccc2)COC(=O)[C@H](Cc2ccc(F)cc2)CC/C=C/C[C@@H]1CC(=O)N(CCO)Cc1ccccc1	-2.9%	28.2µM*	-12.3%	143.4%	?	·
CCCCCCCCCC[n+]1ccc(/C=C/c2c(C)[nH]c3ccccc23)c2ccccc21	·	i	·	·	i	·
Cc1ccc2c(c1C)-c1c(ccc(C)c1C)C(=O)C2=O	-29.2%	?	·	·	10µM*	·
O=C(NCC1(N2CCOCC2)CCCC1)c1cnn(-c2nccc(-c3cccs3)n2)c1C1CC1	·	-10.9%	·	·	10.4%	·
COc1ccc(Cl)cc1-c1cc2c(c(OC)c1)OCCN(Cc1cccn1-c1nccs1)C2	·	-12.4%	·	·	-3.7%	·
CC1CN(CCOc2cccc(Oc3ccccc3)c2)CC(C)O1 (stereo not given)	25.1µM*	·	-4.4%	101.8%	·	-15.6%
Cc1cc(I)ccc1Nc1nc(NCCN2CCOCC2)nc(N2CCOCC2)n1	·	-6.7%	·	·	-16.8%	·
COc1ccc(OC)c(-c2cc(Cl)c3c(c2)CC(CNC(=O)[C@@H]2CCCN2C(C)=O)O3)c1 (stereo not given in full)	·	-4.3%	·	·	7.1%	·
COc1ccc(S(=O)(=O)N2CCCCC2)cc1NC(=O)CN(Cc1ccco1)Cc1ccco1	-5.6%	·	-4.4%	-10.2%	·	7.9%
Cc1ccccc1C(=O)N1Cc2cnnn2-c2ccccc2C1C#N (stereo not given)	-0.1%	-4.5%	·	·	-3.8%	·
CC(=O)OC1(C)CC(C)C(=O)C(C(O)CC2CC(=O)NC(=O)C2)C1 (stereo not given)	-1.5%	?	·	·	0.1µM*	·
O=C(C[C@@H]1C/C=C/CC[C@H](Cc2ccc(F)cc2)C(=O)OC[C@@H](Cc2ccccc2)NC1=O)N[C@H](CO)Cc1ccccc1	-0.8%	10µM*	0.4%	56.0%	14.1µM*	·

High-throughput results (PubChem)
